# Assay results as given in PubChem BioAssay (NCATS).
# Records with an inconclusive call do not appear. Where a call stands in place of a potency, no number is given. The source made the active and inactive calls. Unless noted, calls come from the whole dose curve; as a rule, active = well fitted curve in the direction sought with a large enough effect; inconclusive = small, poorly fitted or top-dose-only effect, or another doubt; inactive = no such curve, though single readings can be large; an effect the other way counts as inactive or inconclusive.
# Experiments:
# [1] = molecular target: Pyruvate kinase (Leishmania mexicana) (UniProt Q27686); test: qHTS Validation Assay for Activators of Leishmania Mexicana Pyruvate Kinase (AID 959)
# Procedure, shortened: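 qHTS eight-point titrations against 0.2 nM LmPYK (E451W) in imidazole buffer pH 7.2 with 0.5 mM PEP, 0.1 mM ADP; 1 h, room temperature. Readout: PKLight luminescence, normalized to neutral DMSO wells.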
# [2] = Quantitative high throughput screen for delayed death inhibitors of the malarial parasite plastid, 48 hour incubation (AID 488752); note: nearly all actives have a fitted effect of over 65% in size
# Procedure, shortened: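 Luciferase-expressing P. falciparum in RBCs, 2% Hct, 0.1% parasitemia final; RPMI 1640 + 0.5% Albumax; 48 h, 37 C, 5% CO2; luminescence readout, signal drop = growth inhibition.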
# [3] = molecular target: M-phase phosphoprotein 8 (Homo sapiens) (UniProt Q99549); test: qHTS Validation Assay for Inhibitors for MPP8 Chromodomain Interactions with Methylated Histone Tails (AID 488949);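 note: AlphaScreen signal from MPP8 chromodomain bound to biotinylated H3K9me3 peptide; top concentration of the series differs between compounds; nearly all actives have a fitted effect of over 55% in size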
# Procedure, shortened: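 AlphaScreen proximity signal from streptavidin donor and Ni-chelate acceptor beads (10 ug/mL each) reported binding of MPP8 to trimethyl-K9 H3(1-18) peptide, both at 50 nM. The complex formed 30 min before a 30 min compound exposure at room temperature, in PBS pH 7.4.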
# [4] = molecular target: Transient receptor potential cation channel subfamily V member 1 (Homo sapiens) (UniProt Q8NER1); test: HTS Assay for Compounds that Act as Enhancers of the Vanilloid Receptor 1 (AID 488979)
# Procedure, shortened: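 TRPV1-expressing cells loaded with Fluo-8 calcium dye; compounds added and calcium influx read kinetically for 3 min (agonist phase), then capsaicin at EC20 added and read 2 min more for enhancement. Fluorescence ex 480/em 520 nm.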
# [5] = molecular target: Thyrotropin receptor (Homo sapiens) (UniProt P16473); test: qHTS Assay for Antagonists of the Thyroid Stimulating Hormone Receptor (AID 488980)
# Procedure, shortened: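 Inhibition of cAMP raised by EC80 TSH (4 nM final) was read by HTRF, with lysate cAMP competing against cAMP-d2 for cryptate antibody after 30 min at room temperature. The cells were transfected HEK293 held in phosphodiesterase inhibitor RO 20-1724 at 70 uM.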
# [6] = molecular target: Thyrotropin-releasing hormone receptor (Homo sapiens) (UniProt P34981); test: qHTS for Small Molecule Agonists and Allosteric Enhancers of Human TRH Receptor: Validation Screen for Agonists (AID 493127;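 active = calcium activation more than 3 SD above the typical response in the agonist read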;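 note: intracellular calcium rise by fluo-8 fluorescence before TRH EC20 addition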); details: TRH receptor agonist cell assay; at 2 µM; active compounds read high
# Procedure, shortened: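 Read-out: intracellular calcium release measured kinetically by FDSS (fluo-8, ex 480/em 530 nm), 1 reading/s after a 10-cycle baseline. TRHR cells, 2000/well, cultured 18 h at 33.5C, dye-loaded at room temp. Compound-evoked positive calcium signal flags agonists.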
# [7] = molecular target: Galactokinase (Homo sapiens) (UniProt P51570); test: qHTS Validation Assay for Inhibitors of Human Galactokinase (GALK) (AID 493189)
# Procedure, shortened: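 Inhibition was measured as remaining ATP, detected by luciferase luminescence after a 1 h room-temperature reaction. Final conditions: 5 nM GALK, 100 uM galactose, 35 uM ATP, pH 8.0 HEPES buffer.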
# [8] = molecular target: Lysosomal alpha-glucosidase (Homo sapiens) (UniProt P10253); test: Confirmation of Inhibitors and Activators of Purified Human alpha-Glucosidase (AID 2115; active = well fitted curve in either direction with a large enough effect)
# Procedure, shortened: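 Fluorogenic 4-MU-substrate hydrolysis (400 uM substrate, 4 nM human enzyme) over 20 min at room temperature, pH 5.0 citrate buffer plus 0.005% Tween-20; NaOH/glycine stop, then ex 365/em 440 nm read. Titration up to 77 uM; Hill-equation AC50, normalized to no-enzyme and full-activity controls.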
# [9] = Confirmatory screen GU Rhodamine qHTS for Zika virus inhibitors qHTS (AID 1347157); note: nearly all actives have a fitted effect of over 70% in size
# Procedure, shortened: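 Percent inhibition derives from the 15-min fluorescence change (ex 480, em 540 nm), normalized to no-enzyme and no-inhibitor wells. Reactions contained 25 nM NS2B-NS3 complex and 1.5 microM substrate in 10 mM Tris-HCl pH 8.0.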
# 7G8 = test: qHTS profiling for inhibitors of Plasmodium falciparum proliferation (AID 504749); note: potency is the fitted concentration of half-maximal effect; nearly all actives have a fitted effect of over 60% in size; details: P. falciparum in erythrocytes, SYBR Green DNA, 72 h; series mostly up to 28.7 µM
# Procedure, shortened: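 Fluorescence of SYBR Green-bound parasite DNA, read at 485/535 nm, served as the growth measure. Infected erythrocytes were cultured with compound 72 h; artemisinin (0.29 uM) and DMSO wells defined the normalization range.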
# [10] = Confirmatory qHTS for VERO E6 Cytotoxicity Assay: Counterscreen for SARS-CoV-2 CPE Assay (AID 1508605; calls by dose curve; note: nearly all actives have a fitted effect of over 60% in size)
# [11] = Confirmatory qHTS for activators (rescue) of SARS-CoV-2 Cytopathic Effect (CPE) (AID 1508606; calls by dose curve; note: nearly all actives have a fitted effect of over 70% in size)
# [12] = Primary qHTS for inhibitors of SARS-S pseudo-typed particle cell entry (AID 1479145; calls by dose curve; note: nearly all actives have a fitted effect of over 45% in size)
# [13] = Primary qHTS for Huh7 cytotoxicity: counterscreen for inhibitors of MERS-S pseudotyped particle cell entry (AID 1479147; calls by dose curve); details: outcome: dose series up to 57.1 µM unless noted
# [14] = Primary qHTS for inhibitors of MERS-S pseudo-typed particle cell entry (AID 1479149; calls by dose curve; note: nearly all actives have a fitted effect of over 60% in size)
# [15] = Primary qHTS for Vero E6 cytotoxicity: counterscreen for inhibitors of SARS-S pseudo-typed particle cell entry (AID 1479150; calls by dose curve); details: outcome: dose series up to 57.1 µM unless noted
# Sequence of Thyrotropin receptor (Homo sapiens) (P16473 whole entry, looked up): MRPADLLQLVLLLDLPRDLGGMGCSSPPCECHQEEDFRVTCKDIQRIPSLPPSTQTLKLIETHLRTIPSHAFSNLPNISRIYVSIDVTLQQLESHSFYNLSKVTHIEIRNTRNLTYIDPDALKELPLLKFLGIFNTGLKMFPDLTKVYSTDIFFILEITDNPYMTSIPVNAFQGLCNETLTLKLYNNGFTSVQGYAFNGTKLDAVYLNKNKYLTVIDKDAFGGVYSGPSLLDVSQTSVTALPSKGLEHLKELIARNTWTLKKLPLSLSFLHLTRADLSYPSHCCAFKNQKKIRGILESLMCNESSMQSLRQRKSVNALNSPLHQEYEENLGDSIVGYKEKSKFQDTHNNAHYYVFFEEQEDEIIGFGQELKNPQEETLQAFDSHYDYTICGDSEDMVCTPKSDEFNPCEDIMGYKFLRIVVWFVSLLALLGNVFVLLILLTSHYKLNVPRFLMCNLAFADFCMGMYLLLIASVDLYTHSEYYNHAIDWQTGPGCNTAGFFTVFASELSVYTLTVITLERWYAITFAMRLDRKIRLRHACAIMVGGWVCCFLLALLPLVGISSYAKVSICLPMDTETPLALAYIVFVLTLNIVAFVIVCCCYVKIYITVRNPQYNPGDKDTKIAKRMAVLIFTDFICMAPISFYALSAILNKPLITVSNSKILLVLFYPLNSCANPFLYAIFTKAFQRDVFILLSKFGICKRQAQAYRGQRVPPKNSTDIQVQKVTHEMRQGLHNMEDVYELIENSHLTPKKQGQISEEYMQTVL
# Sequence of Galactokinase (Homo sapiens) (P51570 whole entry, looked up): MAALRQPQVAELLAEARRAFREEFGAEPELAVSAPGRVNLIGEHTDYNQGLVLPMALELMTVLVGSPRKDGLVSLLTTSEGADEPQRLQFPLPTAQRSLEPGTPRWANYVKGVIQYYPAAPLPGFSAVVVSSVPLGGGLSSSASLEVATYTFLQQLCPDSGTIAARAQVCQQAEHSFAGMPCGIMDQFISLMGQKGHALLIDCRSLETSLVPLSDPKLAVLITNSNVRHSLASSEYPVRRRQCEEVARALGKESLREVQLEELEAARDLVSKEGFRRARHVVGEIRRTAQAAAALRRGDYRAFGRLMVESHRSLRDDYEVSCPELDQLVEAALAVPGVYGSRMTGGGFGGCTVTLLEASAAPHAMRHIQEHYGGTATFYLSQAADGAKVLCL
# Sequence of Pyruvate kinase (Leishmania mexicana) (Q27686 2-499 E452W): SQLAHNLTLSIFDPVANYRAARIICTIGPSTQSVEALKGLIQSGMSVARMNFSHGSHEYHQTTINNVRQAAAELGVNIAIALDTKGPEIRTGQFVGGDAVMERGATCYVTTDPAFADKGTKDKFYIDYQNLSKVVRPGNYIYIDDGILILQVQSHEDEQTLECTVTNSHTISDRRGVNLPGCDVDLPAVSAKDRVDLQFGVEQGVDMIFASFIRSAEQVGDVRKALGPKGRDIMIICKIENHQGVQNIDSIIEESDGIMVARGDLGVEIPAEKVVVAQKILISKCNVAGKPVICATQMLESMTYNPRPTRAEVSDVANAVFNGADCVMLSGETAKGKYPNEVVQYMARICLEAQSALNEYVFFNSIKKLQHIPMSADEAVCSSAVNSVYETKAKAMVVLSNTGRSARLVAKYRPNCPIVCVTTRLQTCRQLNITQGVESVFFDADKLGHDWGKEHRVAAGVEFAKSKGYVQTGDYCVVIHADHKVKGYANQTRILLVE
# Sequence of Thyrotropin-releasing hormone receptor (Homo sapiens) (P34981 whole entry, looked up): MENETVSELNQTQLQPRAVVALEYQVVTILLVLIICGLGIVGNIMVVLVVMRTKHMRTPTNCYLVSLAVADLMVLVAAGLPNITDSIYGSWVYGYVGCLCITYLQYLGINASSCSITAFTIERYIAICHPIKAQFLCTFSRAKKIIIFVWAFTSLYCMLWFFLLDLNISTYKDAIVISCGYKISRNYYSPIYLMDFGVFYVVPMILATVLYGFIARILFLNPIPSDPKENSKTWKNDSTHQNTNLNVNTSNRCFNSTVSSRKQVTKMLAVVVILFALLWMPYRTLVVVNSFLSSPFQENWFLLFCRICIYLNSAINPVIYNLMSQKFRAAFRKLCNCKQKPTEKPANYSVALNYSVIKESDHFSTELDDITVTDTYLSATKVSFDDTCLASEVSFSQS
# Sequence of M-phase phosphoprotein 8 (Homo sapiens) (Q99549 whole entry, looked up): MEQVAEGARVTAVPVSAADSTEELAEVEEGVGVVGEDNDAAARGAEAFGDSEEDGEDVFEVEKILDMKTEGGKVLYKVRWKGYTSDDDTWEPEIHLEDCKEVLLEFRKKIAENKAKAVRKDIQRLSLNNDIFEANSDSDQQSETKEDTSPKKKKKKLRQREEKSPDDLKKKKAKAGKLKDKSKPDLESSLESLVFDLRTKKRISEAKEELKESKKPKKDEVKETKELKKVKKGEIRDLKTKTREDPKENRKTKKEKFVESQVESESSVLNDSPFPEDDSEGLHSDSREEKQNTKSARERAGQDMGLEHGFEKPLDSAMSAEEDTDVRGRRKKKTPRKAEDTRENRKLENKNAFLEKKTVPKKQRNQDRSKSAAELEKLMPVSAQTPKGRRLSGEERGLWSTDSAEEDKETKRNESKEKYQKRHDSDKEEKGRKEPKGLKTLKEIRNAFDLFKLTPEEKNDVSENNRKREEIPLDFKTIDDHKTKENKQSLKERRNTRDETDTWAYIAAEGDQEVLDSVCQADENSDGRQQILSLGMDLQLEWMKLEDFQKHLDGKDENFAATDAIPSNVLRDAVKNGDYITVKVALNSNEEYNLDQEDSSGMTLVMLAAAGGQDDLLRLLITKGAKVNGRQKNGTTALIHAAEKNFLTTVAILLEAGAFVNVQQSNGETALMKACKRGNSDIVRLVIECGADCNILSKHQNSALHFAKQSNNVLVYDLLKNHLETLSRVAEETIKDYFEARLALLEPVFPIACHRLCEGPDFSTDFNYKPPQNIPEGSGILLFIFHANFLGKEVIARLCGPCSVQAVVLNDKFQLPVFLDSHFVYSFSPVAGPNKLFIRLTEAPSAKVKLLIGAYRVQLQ
# Sequence of Transient receptor potential cation channel subfamily V member 1 (Homo sapiens) (Q8NER1 whole entry, looked up): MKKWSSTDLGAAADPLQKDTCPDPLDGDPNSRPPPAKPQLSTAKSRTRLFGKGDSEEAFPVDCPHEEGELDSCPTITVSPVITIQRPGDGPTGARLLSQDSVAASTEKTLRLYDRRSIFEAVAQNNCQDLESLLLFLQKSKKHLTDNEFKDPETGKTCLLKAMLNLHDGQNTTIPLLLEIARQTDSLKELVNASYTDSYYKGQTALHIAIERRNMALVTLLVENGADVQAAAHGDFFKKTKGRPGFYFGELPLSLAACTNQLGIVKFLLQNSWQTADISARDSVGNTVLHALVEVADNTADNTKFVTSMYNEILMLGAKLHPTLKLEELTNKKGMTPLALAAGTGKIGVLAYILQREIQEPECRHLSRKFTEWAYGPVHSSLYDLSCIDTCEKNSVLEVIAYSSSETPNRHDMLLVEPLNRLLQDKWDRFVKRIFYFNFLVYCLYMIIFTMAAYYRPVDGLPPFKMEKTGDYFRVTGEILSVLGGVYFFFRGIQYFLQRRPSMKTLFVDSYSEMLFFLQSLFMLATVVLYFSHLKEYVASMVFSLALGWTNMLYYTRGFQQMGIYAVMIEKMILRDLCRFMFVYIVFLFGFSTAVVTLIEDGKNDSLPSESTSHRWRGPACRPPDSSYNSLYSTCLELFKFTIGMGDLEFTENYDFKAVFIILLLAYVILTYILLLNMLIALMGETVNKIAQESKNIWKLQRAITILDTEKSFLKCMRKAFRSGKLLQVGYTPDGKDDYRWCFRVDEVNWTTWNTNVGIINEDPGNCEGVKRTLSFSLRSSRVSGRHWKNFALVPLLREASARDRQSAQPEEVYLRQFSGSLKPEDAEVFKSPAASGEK
structure (smiles),measurement,setting,value
N#CC(C#N)=Cc1ccc([N+](=O)[O-])c(O)c1,Potency,[1],20 µM (active)
same,Potency,[2],inactive
same,Potency,[3],inactive
same,outcome,[4],inactive
same,outcome,[5],inactive
same,activation,[6],-0.188% (inactive)
same,outcome,[7],inactive
O[C@H]1[C@H](O)[C@@H](O)CN2CC[C@H](O)[C@H]12,outcome,[8],inactive
O=C(O)c1ccccc1-c1c2cc(Br)c(=O)cc-2oc2[c]([Hg])c(O)c(Br)cc12,Potency,[9],inactive
CC(C)[C@@]1(NC(=O)[C@H]2CC3c4cccc5[nH]cc(c45)C[C@H]3N(C)C2)O[C@@]2(O)C3CCCN3C(=O)[C@@H](Cc3ccccc3)N2C1=O (stereo partly specified),Potency,7G8,0.199 µM (active)
CCc1cccc(CC)c1-n1c(C=C(C)C)c(C(=O)N2CCNCC2)cc(-c2nc(-c3ccc(C(F)(F)F)cc3)cs2)c1=O,Potency,[10],inactive
same,Potency,[11],inactive
Cc1onc(-c2ccccc2)c1C(=O)N[C@@H]1C(=O)N2[C@@H]1SC(C)(C)[C@@H]2C(=O)O,Potency,[12],inactive
same,outcome,[13],inactive
same,Potency,[14],inactive
same,outcome,[15],inactive
